# Laboratory results taken from PubChem BioAssay AID2513 (National Center for Advancing Translational Sciences (NCATS), 2010).
# Records with an inconclusive call do not appear. Activity calls are given as the source filed them. The call rests on the fitted dose curve; in most records, active means well fitted curve in the direction sought with a large enough effect; inconclusive means small, poorly fitted or top-dose-only effect, or another doubt; inactive means no such curve, though single readings can be large or run the other way.
# Assay: Counterscreen Assay for Enhancers of SMN2 Splice Variant Expression: Modulation of SMN1 Expression for Probe SAR
# Settings: HEK293 SMN1-luciferase reporter, luminescence, 30-36 h; series mostly up to 46.1 µM; activity change, negative = inhibition: at the top concentration
# From the text: NIH Chemical Genomics Center [NCGC] NIH Molecular Libraries Probe Production centers Network [MLPCN] MLPCN Grant: R03 MH084179-01 Assay Submitter (PI): Elliot Androphy NCGC Assay Overview: Spinal muscular atrophy (SMA) is caused by insufficient levels of the survival motor neuron protein SMN. The SMN locus on chromosome 5q13 contains two inverted copies of SMN called SMN1 and SMN2 which are 99% identical at the amino acid level. SMN1 is a fully functional protein and SMN2 skips exon 7 90% of the time. Skipping of exon 7 produces non-functional protein product. 10% of the SMN2 protein includes exon 7 and is fully functional. In the SMA disease state, mutations in the SMN1 locus are the cause of the disease state. Because only 10% of SMN2 is of the fully functional form, it is not sufficient to overcome the deficiency produced by the loss of the SMN1 product. A therapy that either increase the amount of SMN2 product made or to increase the inclusion of exon 7 has been proposed for the treatment of SMA. We have designed an assay to identify small molecules that can increase the amount of functional SMN2 product by appending a luciferase reporter gene after the native SMN2 gene, such that inclusion of exon 7 in the expressed product places the luciferase sequence in frame, thus generating functional luciferase enzyme. As a counterscreen for nonspecific modulators of expression, we have run compounds through a similar assay that measures expression of an SMN1-luciferase chimera.
# NCGC Assay Protocol Summary: This screen utilizes a luciferase reporter gene assay, combining the promoter with the major portion of the native SMN1 cDNA (exons 1 -7, intron 8 , exon 8 fused to luciferase) stably expressed in HEK293 cells. Compounds that increase luciferase signal presumably enhance expression of the functional SMN1 splice variant. Passaging media contained DMEM w/ glutamax (+phenol red) 10% FCS, 1x pen/strep, 200 ug/ml hygro, 1x sodium pyruvate. Assay media contained DMEM w/ glutamax (-phenol red) 10% FCS, 1x pen strep, 1x pyruvate Sequence, Parameter, Value, Description (1) Cells, 5 uL, 2000 cells/well, 1536 TC treated White solid bottom plate (2) Time, 10-12 hours, 37C 5% CO2 (3) Compound, 23 nl, MLSMR Library (4) Control Compound, 23 nL, Sodium butyrate st 4.5mM (final) conc (5) Time, 30-36 hours, 37C 5% CO2 (6) Reagent, 3 ul, One Glo (TM) from Promega (7) Time, 5-15 minutes, Room temp (8) Detector, Viewlux: luminescent read, 60 second integration, high speed 2x binning Keywords: Spinal muscular atrophy, SMA, SMN2, high throughput screening, MLSMR, MLPCN, NIH Roadmap, qHTS and NCGC
Structure (SMILES),"activity change, negative = inhibition",Potency
CC(=O)c1cccc(-c2csc(N3CCC(C(N)=O)CC3)n2)c1,-21.4% (inactive),
NC(=O)C1CCN(c2nc(-c3ccccc3-c3ccccc3)cs2)CC1,-13% (inactive),
CC(=O)c1ccc(-c2csc(N3CCC(C(N)=O)CC3)n2)cc1,-12.7% (inactive),
CN(C)C(=O)c1cccc(-c2csc(N3CCC(C(N)=O)CC3)n2)c1,3.37% (inactive),
NC(=O)C1CCN(c2nc(-c3ccccc3C(F)(F)F)cs2)CC1,-17.9% (inactive),
NC(=O)C1CCN(c2nc(-c3cccs3)cs2)CC1,-20.2% (inactive),
NC(=O)C1CCN(c2nc(-c3cccc(Cl)c3)cs2)CC1,-3.66% (inactive),
COc1ccc(-c2csc(N3CCC(C(N)=O)CC3)n2)cc1,-28.5% (inactive),
Brc1ccc(-c2csc(N3CCCCC3)n2)cc1,-25.7% (inactive),
CN(C)c1ccccc1-c1csc(N2CCC(C(N)=O)CC2)n1,5.97% (inactive),
NC(=O)C1CCN(c2nc(-c3ccccc3F)cs2)CC1,-41% (inactive),
NC(=O)C1CCN(c2nc(-c3ccc4c(c3)OCCO4)cs2)CC1,,19.4 µM (active)
NC(=O)C1CCN(c2nc(-c3ccccc3Br)cs2)CC1,-7.81% (inactive),
Cn1ccc2cc(-c3csc(N4CCC(C(N)=O)CC4)n3)ccc21,-22.7% (inactive),
NC(=O)C1CCN(c2nc(-c3ccc4ccccc4c3)cs2)CC1,-13.3% (inactive),
NC(=O)C1CCN(c2nc(-c3cccc(N)c3)cs2)CC1,-4.38% (inactive),
CS(=O)(=O)c1cccc(-c2csc(N3CCC(C(N)=O)CC3)n2)c1,-9.05% (inactive),
NC(=O)C1CCN(c2nc(-c3cccnc3)cs2)CC1,-8.52% (inactive),
NC(=O)C1CCN(c2nc(-c3ccccc3N)cs2)CC1,-8.38% (inactive),
Cc1noc(C)c1-c1csc(N2CCC(C(N)=O)CC2)n1,22.9% (inactive),
NC(=O)C1CCN(c2nc(-c3cc4ccccc4o3)cs2)CC1,-20.8% (inactive),
NC(=O)C1CCN(c2nc(-c3ccc4occc(=O)c4c3)cs2)CC1,-29.9% (inactive),
CS(=O)(=O)c1ccccc1-c1csc(N2CCC(C(N)=O)CC2)n1,-12.4% (inactive),
